Measurements reported in PubChem BioAssay (Tox21).
Values joined by “and” are separate entries in the source; they are usually repeats but may differ in a detail not shown here. Equal values may be shown once. A number with no mark means an inactive call. Active and inactive are the calls of the source. Calls come from the whole dose curve.

assay: qHTS assay to identify small molecule agonists of the estrogen related receptor (ERR) signaling pathway from Tox21 library (AID 1224849); settings: ERR reporter cell line, ONE-Glo luciferase, 18 h; at 42.5 µM (top of the series); note: nearly all actives have a fitted effect of over 15% in size
Text: National Center for Advancing Translational Sciences [NCATS]
NIH Chemical Genomics Center [NCGC]
U.S. Environmental Protection Agency [EPA]
National Institutes of Environmental Health Sciences [NIEHS]
National Toxicology Program [NTP]
Estrogen related receptors (ERRs), the first orphan nuclear receptors discovered, play an important role in the control of cellular energy metabolism. ERRs are required for high-energy production in response to the environmental challenges. ERR-alpha was also identified as an adverse marker for breast cancer progression; ERR-alpha-positive tumors have a poor prognosis. To screen and to identify environmental compounds that perturb the ERR signaling pathways could provide valuable information for potential therapeutic or preventive measures in the treatment of metabolic disease. For identifying ERR agonists, ERR cell line (provided by NTP) has been used to screen Tox21 10K library.
The ERR cells were dispensed at 2,000 cells/5 ul/well in 1536-well white plates using a Multidrop dispenser. After the assay plates were incubated at a 37 C/5% CO2 incubator for 6 hours, 23 nL of compounds dissolved in DMSO, positive and negative controls or DMSO only was transferred to the assay plate by a pin tool. The plates were incubated at 37 C for 18 hours. 4 ul/well of One-Glo reagent was added into the assay plates using a Flying Reagent Dispenser. After 30-minute incubation at room temperature, the luminescence intensity in the plates was measured using a ViewLux plate reader.
% is set by controls: 0 for no effect and ±100 for the full control effect.

Row | SMILES | activity change, positive = activation [%]
1 | CCC1(c2ccc(N)cc2)CCC(=O)NC1=O (stereo not given) | 5.08
2 | O=[N+]([O-])/N=C1\NCCN1Cc1ccc(Cl)nc1 | 0.753
3 | CC(C)=CC1C(C(=O)OCc2cccc(Oc3ccccc3)c2)C1(C)C (stereo not given) | -0.963
4 | CC(C)=CC1C(C(=O)OCN2C(=O)C3=C(CCCC3)C2=O)C1(C)C (stereo not given) | -16.7
5 | CC(C)(O)C(=O)Nc1ccc([N+](=O)[O-])c(C(F)(F)F)c1 | -39.6
6 | NC(=O)CN1CCCC1=O | 2.36
7 | N#Cc1nn(-c2c(Cl)cc(C(F)(F)F)cc2Cl)c(N)c1S(=O)C(F)(F)F (stereo not given) | -52.7
8 | c1ccc2c(c1)Nc1ccccc1S2 | -0.479

same assay, conditions: ERR reporter cell line, ONE-Glo luciferase, 18 h; at 92.4 µM (top of the series)

Row | SMILES | activity change, positive = activation
9 | N#CC(c1ccccc1)c1ccccc1 | -14.8% and -8.2%
10 | O=C1CCCO1 | 3.83% and -0.0508%
11 | OC(c1ccc(Cl)cc1)(c1cncnc1)c1ccccc1Cl (stereo not given) | -83.4% and -41.2%
12 | Oc1ccc(Cl)cc1Cl | -0.925% and -0.996%
13 | O=P(OCCCl)(OCCCl)OCCCl | 1.87% and 3.07%
14 | CCC1(c2ccc(N)cc2)CCC(=O)NC1=O (stereo not given) | -19.8%
15 | N#CCCCCC#N | 8.89% and 3.44%
16 | CC1(C)C(C(=O)OC(C#N)c2cccc(Oc3ccccc3)c2)C1(C)C (stereo not given) | -46.1% and -24.4%
17 | Cn1c(-c2ccccc2)cc(-c2ccccc2)[n+]1C | -54.1% and -52.6%
18 | O=[N+]([O-])/N=C1\NCCN1Cc1ccc(Cl)nc1 | -0.637%
19 | Nc1ccc2ccccc2c1 | 30.3% (active)
20 | CN(C)P(=O)(N(C)C)N(C)C | 5.26% and 10.2%
21 | CC(C)=CC1C(C(=O)OCc2cccc(Oc3ccccc3)c2)C1(C)C (stereo not given) | -0.843%
22 | CCCCOCCOC(C)=O | 1.87% and 10.2%
23 | CC(C)Nc1ccc(Nc2ccccc2)cc1 | -81.7% and -69.9%
24 | N#Cc1cccnc1 | 5.82% and 1.56%

Row | SMILES | activity change, positive = activation
25 | CC1=C(C(=O)Nc2ccccc2)SCCO1 | -23.3% and -26.7%
26 | CC(C)=CC1C(C(=O)OCN2C(=O)C3=C(CCCC3)C2=O)C1(C)C (stereo not given) | -22.5%
27 | COc1ccc(C=O)cc1OC | -3.94% and -4.02%
28 | CC(C)(O)C(=O)Nc1ccc([N+](=O)[O-])c(C(F)(F)F)c1 | -47.4%
29 | O=S(=O)(O)C(F)(F)C(F)(F)C(F)(F)C(F)(F)C(F)(F)C(F)(F)C(F)(F)C(F)(F)F | -7.99% and -0.0044% and -21.1%
30 | CCOP(=O)(OCC)OCC | -7.79% and 1.86%
31 | CCOP(=S)(OCC)OP(=S)(OCC)OCC | -12.2% and -0.199%
32 | NC(=O)CN1CCCC1=O | 6.19%
33 | O=C1C(Cl)=C(Cl)C(=O)c2ccccc21 | -82.7% and -46.9%
34 | CCC[CH2][Sn]([Cl])([Cl])[CH2]CCC | -84.1% and -80%
35 | N#Cc1nn(-c2c(Cl)cc(C(F)(F)F)cc2Cl)c(N)c1S(=O)C(F)(F)F (stereo not given) | -58.7%
36 | Clc1cccc(Cl)c1 | -0.0986% and 9.44%
37 | c1ccc2c(c1)Nc1ccccc1S2 | -21.3%
38 | O=C1Nc2ccc(Cl)cc2C(c2ccccc2)=NC1O (stereo not given) | -20.3% and -12.2%
39 | Cc1cccc(N=Nc2ccc(N(C)C)cc2)c1 | 234% (active) and 86.9% (active)
40 | CCCCOC(=O)COC(=O)c1ccccc1C(=O)OCCCC | 4.38% and 0.695%
